According to PubChem BioAssay AID1851 (National Center for Advancing Translational Sciences (NCATS), 2009):
Out of some 16,000 compounds screened, about 5,800 (36%) were called active. Not shown: some 23% with an inconclusive outcome. This is one part of the list. Values without a mark were called inactive. The call rests on the fitted dose curve; in most records, active means well fitted curve in the direction sought with a large enough effect; inconclusive means small, poorly fitted or top-dose-only effect, or effect the other way; inactive means no such curve, though single readings can be large or run the other way.
On the % scale 0 is the no-effect control and ±100 the full control effect.

The compounds below were run against Cytochrome P450 2C19 (Homo sapiens) (UniProt P33261) (assay: Cytochrome panel assay with activity outcomes). Details: recombinant CYP, pro-luciferin dealkylation, luminescence, p450-cyp2c19; series mostly up to 57.1 µM; activity, negative = inhibition: at the top concentration.
Sequence of Cytochrome P450 2C19 (Homo sapiens) (P33261 whole entry, looked up): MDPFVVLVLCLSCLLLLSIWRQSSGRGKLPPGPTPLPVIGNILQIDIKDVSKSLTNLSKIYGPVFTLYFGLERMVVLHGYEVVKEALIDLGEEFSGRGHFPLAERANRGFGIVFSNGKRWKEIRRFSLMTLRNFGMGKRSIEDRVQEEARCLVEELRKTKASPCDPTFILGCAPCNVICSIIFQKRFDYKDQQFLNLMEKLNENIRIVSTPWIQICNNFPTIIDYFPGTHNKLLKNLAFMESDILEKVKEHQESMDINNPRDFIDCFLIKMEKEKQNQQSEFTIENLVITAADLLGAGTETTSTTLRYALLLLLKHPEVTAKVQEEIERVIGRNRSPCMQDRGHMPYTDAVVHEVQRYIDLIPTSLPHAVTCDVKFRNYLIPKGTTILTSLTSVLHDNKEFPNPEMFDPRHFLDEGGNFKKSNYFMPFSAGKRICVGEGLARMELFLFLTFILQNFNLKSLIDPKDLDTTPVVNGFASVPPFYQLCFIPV
With `O=c1c(-c2cccc(Cl)c2)nc2cncnc2n1C1CC1` the “activity, negative = inhibition” value was -21.7%. In the case of `Cc1ccc(-c2[nH]n3c(=O)c4c(nc3c2C)CCCC4)cc1`, the AC50 is reported as 3.98 µM (active). With `CN(C)C(=O)c1ccc(-c2cc(N(C)Cc3ccco3)ncn2)cc1` the “activity, negative = inhibition” value was -41.6%. `COc1cccc(/C=c2/s/c(=C(\C#N)C(=O)N3CCOCC3)n(-c3ccccc3)c2=O)c1` was tested, and the “activity, negative = inhibition” value was -26%. In the case of `CN(C)c1ncc2nc(-c3ccc(F)cc3)c(=O)n(C3CC3)c2n1`, the “activity, negative = inhibition” value is reported as -35.1%. For `CN(C)CC(CN(C)C)c1ccccn1`, the activity, negative = inhibition was 4.36% [at 11.4 µM]. With `COc1cc(/C=N/NC(=O)c2cccnc2)ccc1OC(=O)c1ccc2c(c1)OCO2` the “activity, negative = inhibition” value was -16.9%. With `O=C(NNc1nc2ccccc2s1)c1ccccc1F` the AC50 was 11.2 µM (active). In the case of `COc1cccc(/C=N/NC(=O)c2c(-c3ccccc3)noc2C)c1`, the AC50 is reported as 2 µM (active). With `O=C(O)CCN1C(=S)CSC1=S` the “activity, negative = inhibition” value was 27% [at 11.4 µM]. For `Cn1c(CCNC(=O)c2ccccc2Cl)n[nH]c1=S`, the “activity, negative = inhibition” value was 22.3%. `O=S(=O)(NCc1cccnc1)c1ccc(Cl)nc1` was tested, and the AC50 was 31.6 µM (active). In the case of `COCCn1c(=O)c(-c2ccc(F)cc2)nc2cnc(Oc3ccccc3)nc21`, the “activity, negative = inhibition” value is reported as -37.8%. In the case of `CCNc1ncc2nc(C)c(=O)n(C)c2n1`, the “activity, negative = inhibition” value is reported as -43.7%. `Cc1ccc(NC(=O)NNS(=O)(=O)c2ccc(Br)cc2)cc1` was tested, and the “activity, negative = inhibition” value was -18.6%. `Fc1ccccc1NC(=S)NCCc1ccccc1` was tested, and the AC50 was 3.16 µM (active). `O=C(c1ccccc1)c1cc(F)c(N2CCOCC2)cc1Cl` was tested, and the AC50 was 0.708 µM (active). For `Clc1ccc(CSc2ncnc3c2ncn3[C@@H]2CCCCO2)cc1`, the “activity, negative = inhibition” value was -40.6% [at 11.4 µM]. With `Cc1c(Cl)c([N+](=O)[O-])nn1Cc1ccc(C(=O)N/N=C\c2cc(Cl)ccc2O)o1` the AC50 was 1.78 µM (active). With `CCOC(=O)c1[nH]c2cc3c(cc2c1NC(=O)CN1CCC2(CC1)OCCO2)OCO3` the “activity, negative = inhibition” value was -16.2%. With `NC(=O)Nn1c(CCC(=O)O)ccc1-c1ccc(F)cc1` the “activity, negative = inhibition” value was -6.65%. `FC(F)(F)c1nc(N2CCCC2)ncc1-c1nnnn1-c1ccccc1` was tested, and the AC50 was 0.631 µM (active). For `COc1ccc(/C=N\NC(=O)C2C(=O)NCC2c2ccccc2)cc1O` (stereo not drawn), the “activity, negative = inhibition” value was -11.8%. `Cc1cccc(NC(NC(=O)c2cccnc2)C(Cl)(Cl)Cl)c1` (stereo not drawn) was tested, and the AC50 was 2.82 µM (active). With `CSc1nc(N)c2ncn([C@@H]3O[C@@H](COP(=O)(O)OP(=O)(O)O)[C@@H](O)[C@H]3O)c2n1` the “activity, negative = inhibition” value was -4.53%. In the case of `O=C1C(SCCO)=C(SCCO)C(=O)c2ccccc21`, the AC50 is reported as 0.0794 µM (active). In the case of `COc1ccc(COC(=O)N/N=C2/C[C@@H](O)[C@@H](O)[C@@H]3[C@@H]4C(=O)N(c5cccc(Oc6ccccc6)c5)C(=O)[C@H]4CC[C@@H]23)cc1`, the activity, negative = inhibition is reported as 20.4% [at 11.4 µM]. With `Cc1ccccc1OCC(=O)NC(=S)Nc1ccc(Br)c(C)n1` the “activity, negative = inhibition” value was -10.9%. In the case of `CN(C)C(=O)/N=N\C(=O)N(C)C`, the “activity, negative = inhibition” value is reported as -47.9%. Work on `COC(=O)C/C=C\[C@@H](C)[C@@H](/C=N\O[C@@H]1O[C@H](COC(C)=O)[C@H](OC(C)=O)[C@H](OC(C)=O)[C@H]1OC(C)=O)OC` yielded an activity, negative = inhibition of -12.5% [at 11.4 µM]. For `Cc1cnc(CNc2cc(-c3cccnc3)ncn2)cn1`, the “activity, negative = inhibition” value was -6.34%. With `Cc1ccc(S(N)(=O)=O)cc1NC(=O)/C=C/c1cccs1` the “activity, negative = inhibition” value was -24.6%. For `O=C1Nc2ccccc2/C1=N/c1sc2c(c1C(=O)NCCc1ccccc1)CCCC2`, the AC50 was 2.51 µM (active). In the case of `ON(CCc1ccncc1)Cc1ccccc1`, the AC50 is reported as 0.316 µM (active). For `O=C(c1n[nH]c(=O)c2ccccc12)N1CCN(C2c3ccccc3-c3ccccc32)CC1`, the AC50 was 3.16 µM (active). For `CC1CC2(CCCCC2)N2C(=O)C(=O)c3cccc1c32` (stereo not drawn), the AC50 was 2.82 µM (active). In the case of `O=C(CSc1nnc(-c2ccncc2)n1Cc1ccccc1)Nc1nccs1`, the AC50 is reported as 1.78 µM (active). With `Cc1ccc(OCCOCCn2ccnc2)c(Br)c1` the AC50 was 0.0158 µM (active). With `CCOC(=O)C[n+]1c(C)sc2ccc(OC)cc21` the AC50 was 5.01 µM (active). `CN(Cc1ccco1)c1cc(-c2ccc3c(c2)OCO3)ncn1` was tested, and the AC50 was 10 µM (active). For `COc1ccc(-c2nnn(CC(=O)N(CC(=O)NCCC(C)C)Cc3cccs3)n2)cc1OC`, the AC50 was 1.12 µM (active). With `COc1ccc(CNC(=O)/C=C/c2ccc(OCCCF)cc2)cc1` the “activity, negative = inhibition” value was -15.5%. With `COc1cc2c(cc1OC)C(C(=O)N1CCOCC1)C(c1cccs1)N(C)C2=O` (stereo not drawn) the AC50 was “inactive”. With `CN(C)[C@H]1C(=O)C(C(=O)NCN2CCCC2)=C(O)[C@]2(O)C(=O)C3=C(O)c4c(O)cccc4[C@](C)(O)[C@H]3C[C@H]12` the “activity, negative = inhibition” value was -26.1% [at 11.4 µM]. With `O=c1c([N+](=O)[O-])cc(C(F)(F)F)cn1Cc1c(Cl)cccc1Cl` the AC50 was 7.08 µM (active). In the case of `Cc1ccccc1NC(=O)CN1CCC(n2nnc3ccccc32)CC1`, the AC50 is reported as 17.8 µM (active). For `CCOC(=O)C1C(=O)C=C(c2ccc(C)cc2)CC1c1ccco1` (stereo not drawn), the AC50 was 3.98 µM (active). For `CCC(C)(C)n1nnnc1C(c1cc2cc3c(cc2[nH]c1=O)OCO3)N1CCCCC1` (stereo not drawn), the AC50 was 31.6 µM (active). With `COc1ccc(-c2nc3cnc(OC)nc3n(-c3ccc(OC)cc3)c2=O)cc1` the AC50 was “inactive”. In the case of `CC(C)NC[C@@H](O)COc1ccccc1-n1cccc1`, the “activity, negative = inhibition” value is reported as -27.9%. In the case of `Cc1ccc(OCC(=O)N2CCN(c3ccc([N+](=O)[O-])c(N4CCOCC4)c3)CC2)cc1`, the AC50 is reported as 14.1 µM (active). `COc1ccc(CNc2cc(-c3cccnc3)ncn2)c(OC)c1` was tested, and the “activity, negative = inhibition” value was -41.7%. With `C=CCN(CC=C)C(=S)Nc1ccccc1` the “activity, negative = inhibition” value was -48.7%. In the case of `CNCCC=C1c2ccccc2CCc2ccccc21`, the AC50 is reported as “inactive”. Compound `CC(C)(N=NC(C)(C)C1=NCCN1)C1=NCCN1` has an activity, negative = inhibition of 30.5% [at 11.4 µM]. `COC(=O)N[C@H](c1ccccc1)[C@@]1(C)C[C@@H]1[C@@H](C)C(=O)Nc1ccc2ccccc2c1` was tested, and the AC50 was 3.16 µM (active). For `CCN1CCc2nc(NC(=O)CC(c3ccccc3)c3ccccc3)sc2C1`, the AC50 was 8.91 µM (active). `COCCN1CN=C(Nc2nc3ccccc3s2)NC1` was tested, and the AC50 was 14.1 µM (active). For `CCN(CC)S(=O)(=O)c1ccc(NC(=O)COC(=O)c2ccc(Br)o2)cc1`, the AC50 was 11.2 µM (active). `CC(=O)N1CCC2(CC1)CN(c1ccccn1)C2` was tested, and the “activity, negative = inhibition” value was 9.66%. With `C=C(NC(=O)C(=C)NC(=O)c1csc(C2=N[C@@H]3c4csc(n4)[C@@H]4NC(=O)c5csc(n5)[C@@H]([C@](C)(O)[C@H](C)O)NC(=O)[C@@H]5CSC(=N5)/C(=C/C)NC(=O)[C@@H]([C@H](C)O)NC(=O)c5csc(n5)[C@]3(CC2)NC(=O)[C@@H](C)NC(=O)C(=C)NC(=O)[C@@H](C)NC(=O)[C@@H]([C@@H](C)CC)N[C@H]2C=Cc3c([C@H](C)O)cc(nc3[C@@H]2O)C(=O)O[C@H]4C)n1)C(N)=O` the AC50 was “inactive”. In the case of `CCCCSc1nc(C)cc(NC(=S)Nc2ccc(OC)cc2)n1`, the AC50 is reported as 2.51 µM (active). `COc1ccc([C@@H](C)c2cc3c(cc2O)OCO3)cc1` was tested, and the AC50 was 0.1 µM (active). In the case of `NS(=O)(=O)c1cc2c(cc1Cl)=NC(CCC(=O)O)=NS=2(=O)O`, the activity, negative = inhibition is reported as 22.1% [at 11.4 µM]. For `N#[N+]c1ccc(Nc2ccccc2)cc1`, the activity, negative = inhibition was 23.3% [at 11.4 µM]. `Cc1ccsc1/C=C1/SC(=O)N(CC(=O)N2CCOCC2)C1=O` was tested, and the “activity, negative = inhibition” value was -27.3%. For `N#C/C(=C\c1cccs1)C(=O)NCC1CCCO1` (stereo not drawn), the “activity, negative = inhibition” value was -16.4%. With `CC1=C(C(N)=O)C(c2ccccn2)n2nc(SCc3ccccc3Cl)nc2N1` (stereo not drawn) the “activity, negative = inhibition” value was -88%. In the case of `CCSc1nnc(NC(=O)C(C(F)(F)F)C(F)(F)F)s1`, the AC50 is reported as 20 µM (active). With `Cc1ccc2c(c1)N(CC(=O)NC1CCCc3ccccc31)C(=O)CO2` (stereo not drawn) the AC50 was 2.51 µM (active). `O=C(O)C[C@H](Cc1ccc2c(c1)OCO2)C(=O)O` showed an activity, negative = inhibition of -29% [at 11.4 µM]. In the case of `O=C(CCC(=O)OCc1ccc(C(=O)Oc2ccccc2)cc1)Nc1cccc2ccccc12`, the AC50 is reported as 11.2 µM (active). With `N#C[C@H](c1ccccc1)N1CCCN([C@@H](C#N)c2ccccc2)C1c1ccccc1O` (stereo partly drawn) the AC50 was 0.251 µM (active). In the case of `Cn1c(SCc2nnc(-c3ccc(F)cc3)o2)nnc1C1COc2ccccc2O1` (stereo not drawn), the AC50 is reported as 17.8 µM (active). Compound `O=C(O)CCC(=O)c1ccc2sc3ccccc3c2c1` has an activity, negative = inhibition of 9.52% [at 11.4 µM]. For `COC(=O)c1cnn(C(=O)c2ccccc2Br)c1N`, the AC50 was 8.91 µM (active). In the case of `Cn1c(=O)c(-c2ccc(Cl)cc2)nc2cnc(Nc3ccccc3)nc21`, the “activity, negative = inhibition” value is reported as 6.65%. `CS(=O)(=O)N1N=C(c2ccc(Br)cc2)CC1c1ccc2c(c1)OCO2` (stereo not drawn) was tested, and the AC50 was 0.178 µM (active). `COC(=O)c1ccc(OCC2c3cc(OC)c(OC)cc3CCN2C(=O)C2CC2)cc1` (stereo not drawn) was tested, and the AC50 was 2.51 µM (active). `CC(=O)Nc1cc(S(=O)(=O)Nc2ccccc2)c(C)cc1C` was tested, and the AC50 was 25.1 µM (active). `Cc1cccc(C)c1NC(=S)NC(=O)CCc1ccccc1` was tested, and the AC50 was 3.55 µM (active). `CCCCc1nc(SCC(=O)Nc2ncccn2)n[nH]1` was tested, and the “activity, negative = inhibition” value was -8.74%. With `O=C(O)c1c[nH]c2c(ccc3[nH]cc(C(=O)O)c(=O)c32)c1=O` the activity, negative = inhibition was -8.42% [at 11.4 µM]. With `O=C(CCCn1c(=S)[nH]c2cc3c(cc2c1=O)OCO3)N1CCN(c2ccccc2)CC1` the AC50 was 10 µM (active). `O=C(Nc1cnn(Cc2ccc(Cl)cc2Cl)c1)c1cc(-c2cccs2)on1` was tested, and the AC50 was 4.47 µM (active). `O=C(c1cnccn1)N1CCC2(CC1)CN(c1ccncc1)C2` was tested, and the “activity, negative = inhibition” value was -38%. In the case of `O=C(Oc1ccc(C(=S)N2CCOCC2)cc1Br)c1cc(Cl)ccc1Cl`, the “activity, negative = inhibition” value is reported as -6.53%. For `c1ccc2c(NC3CCNCC3)nc(-c3ccoc3)nc2c1`, the “activity, negative = inhibition” value was 15.9%. `Oc1cc2c(cc1O)CN(C(=S)NCCc1ccc(Cl)cc1)CCC2` was tested, and the AC50 was 0.316 µM (active). With `COc1ccc(C(C(=O)NC2CCCC2)N(C(=O)c2snc(-c3ccc(F)cc3)c2N)c2ccc(F)cc2)cc1` (stereo not drawn) the “activity, negative = inhibition” value was -24.1%. With `O=C(Nc1ccc2ccccc2c1)[C@H]1C[C@@H]1[C@H](NP(=O)(c1ccccc1)c1ccccc1)c1ccccc1` the AC50 was 3.16 µM (active). `COCC(=O)N1CCC[C@@]2(CCN(Cc3ccccc3OC)C2)C1` was tested, and the “activity, negative = inhibition” value was 17.9%. For `Cc1ccc(-c2ccc(/C=N/NC(=S)Nc3ccccc3)o2)cc1[N+](=O)[O-]`, the AC50 was 7.94 µM (active). In the case of `Cc1ccccc1S(=O)(=O)O[C@@H]1NS(=O)(=O)c2ccccc21`, the activity, negative = inhibition is reported as 24% [at 11.4 µM]. For `CC(=O)OC[C@@H]1O[C@H](CCO/N=C(\C)CCC(=O)OC[C@@H]2O[C@H](C#Cc3ccccc3)C=C[C@@H]2Oc2ccc(C)cc2)C=C[C@@H]1OC(C)=O`, the activity, negative = inhibition was -44.9% [at 11.4 µM]. With `CCOC(=O)C(=CNc1ncccc1C)C(=O)OCC` the AC50 was 0.891 µM (active). With `FC(F)(F)c1ccccc1-c1cc(NCc2cccs2)ncn1` the AC50 was 0.794 µM (active). Work on `O=C(O)/C(=C\c1ccccc1)c1ccccc1` yielded an activity, negative = inhibition of 11.9% [at 11.4 µM].
